# In PubChem BioAssay AID1961 (Sanford-Burnham Center for Chemical Genomics, 2009):
# About 140 (0.048%) of roughly 290,000 compounds were called active.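 The calls were made as follows: active = activation above 40% with more than 50 cells counted in the well; inconclusive = wells holding fewer than 50 cells, flagged as toxic or sparse; inactive = the rest.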 Many of the other results were omitted from the sample, so actives are more common in it than they were.
# What was measured:
# [1] = GPR55 agonists via beta-arrestin recruitment, primary screen, imaging, U2OS cells, beta-arrestin-GFP redistribution (AID 1961); settings: measured here: cytotoxicity, cells analyzed, at 10 µM;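 also: U2OS osteosarcoma cells stably expressing GPR55 and beta-arrestin-GFP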;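 as to activation: plate controls were DMSO negative control for no effect and LPI positive control for full effect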
# [2] = biological target: G-protein coupled receptor 55 (Homo sapiens) (UniProt Q9Y2T6); assay: as above; settings: at 10 µM, stronger effect = higher value
# Chain of G-protein coupled receptor 55 (Homo sapiens) (Q9Y2T6 whole entry, looked up): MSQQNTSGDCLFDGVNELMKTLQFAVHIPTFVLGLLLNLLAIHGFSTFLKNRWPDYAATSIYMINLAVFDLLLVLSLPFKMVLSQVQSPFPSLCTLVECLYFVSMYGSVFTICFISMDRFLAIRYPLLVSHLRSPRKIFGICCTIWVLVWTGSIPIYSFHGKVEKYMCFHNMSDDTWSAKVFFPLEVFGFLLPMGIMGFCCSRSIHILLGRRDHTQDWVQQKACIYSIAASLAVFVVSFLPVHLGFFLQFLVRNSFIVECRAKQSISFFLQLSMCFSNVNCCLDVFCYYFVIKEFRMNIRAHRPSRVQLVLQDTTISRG
Compound,cell count [1] [cells],activation [2]
CC(=Nc1ccccc1N)c1c(O)n(C)c(=O)[nH]c1=O,323,0.7% (inactive)
CN1/C(=C\C=Nc2ccccc2)C(C)(C)c2ccccc21,360,-0.1% (inactive)
N[C@@H](Cc1c[nH]c2ccccc12)c1nnc(SCc2ccc(Cl)cc2)o1,304,0.1% (inactive)
CN1/C(=C\C=C2C(=O)NC(=S)NC2=O)C(C)(C)c2ccccc21,268,57.7% (active)
CN1/C(=C\C=C2C(=O)NC(=O)NC2=O)C(C)(C)c2ccccc21,294,0.4% (inactive)
